Assay results published in PubChem BioAssay (NCI).
About 83,000 compounds went through this panel and 20% of them were active in at least one assay; those are over-represented in the sample as a whole.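 Single-concentration screen, 48 h exposure, 96-well plates. Endpoint: percent growth. Below 10 = active.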 Active and inactive are the calls of the source.

Legend:
Assay in all cases: NCI-60 one-dose screen, 48 h (100 = growth as untreated, 0 = no growth, -100 = all killed)
Conditions in all cases: 10 µM unless noted
T-47D breast = tested on: T-47D breast
BT-549 breast = tested on: BT-549 breast
MDA-MB-435 melanoma = tested on: MDA-MB-435 melanoma
SW-620 colon = tested on: SW-620 colon
MCF7 breast = tested on: MCF7 breast
HCT-116 colon = tested on: HCT-116 colon
HCC-2998 colon = tested on: HCC-2998 colon
KM12 colon = tested on: KM12 colon

Measured: growth

Cc1cc(S(=O)(=O)/N=C(\N)n2nc(C)c(C)c2C)c(SCc2ccccc2)cc1Cl
inactive: T-47D breast 53% | BT-549 breast 112% | MDA-MB-435 melanoma 27% | SW-620 colon 75.4% | MCF7 breast 70.8% | HCT-116 colon 62% | HCC-2998 colon 56.9% | KM12 colon 81.7%

COC1=CC(c2ccc[nH]2)=N/C1=C\c1[nH]c(C)c(C(=O)OC(C)C)c1C
active: T-47D breast -69.2% | BT-549 breast -7.21% | MDA-MB-435 melanoma -66.2% | SW-620 colon -29.2% | MCF7 breast -35.5% | HCT-116 colon -90.3% | HCC-2998 colon -53.2% | KM12 colon -66.3%

O=C1NC2(Nc3ccccc31)C(=O)Nc1c(Cl)cc(Cl)cc12 (centres undefined)
inactive: T-47D breast 87.9% | BT-549 breast 99.3% | MDA-MB-435 melanoma 103% | SW-620 colon 100% | MCF7 breast 88.9% | HCT-116 colon 98.6% | HCC-2998 colon 104% | KM12 colon 100%

Cc1cc(N2CCN(CC(=O)Nc3ccc4c(ccn4C)c3)CC2)nc(N2CCCCCC2)n1
inactive: T-47D breast 65.4% | BT-549 breast 89.7% | MDA-MB-435 melanoma 95.2% | SW-620 colon 93.6% | MCF7 breast 77.9% | HCT-116 colon 85.6% | HCC-2998 colon 127% | KM12 colon 93.1%

O=c1c2cccc3c(N4CCCC4)ccc(c32)c2nc3ccccc3n12
inactive: T-47D breast 72.2% | BT-549 breast 71.2% | MDA-MB-435 melanoma 103% | SW-620 colon 59.5% | MCF7 breast 50.1% | HCT-116 colon 54.7% | HCC-2998 colon 70.3% | KM12 colon 87.9%

CN1C(=O)/C(=C\c2c(Cl)cccc2Cl)c2ccccc21
inactive: T-47D breast 90.3% | BT-549 breast 98.7% | SW-620 colon 66.3% | MCF7 breast 68.7% | HCT-116 colon 91.9% | HCC-2998 colon 80.4% | KM12 colon 62.3%
active: MDA-MB-435 melanoma 7.16%

O=S(=O)(Nc1ccc(F)cc1F)c1ccc(-c2cnc(C3CC3)o2)cc1
active: MDA-MB-435 melanoma -33.8%
inactive: T-47D breast 31.9% | BT-549 breast 17.2% | SW-620 colon 23.7% | MCF7 breast 20.3% | HCT-116 colon 21.2% | HCC-2998 colon 54.9% | KM12 colon 30.1%

N#CC1=C(c2ccccc2)Nc2c(c(-c3ccc(Cl)cc3)nn2-c2ccccc2)C12C(=O)Nc1ccc(Cl)cc12 (centres undefined)
inactive: T-47D breast 55.8% | BT-549 breast 76.2% | MDA-MB-435 melanoma 45.3% | SW-620 colon 85.9% | MCF7 breast 54.9% | HCT-116 colon 65.5% | HCC-2998 colon 90.6% | KM12 colon 83%

CC(=O)Oc1ccc(/C(=C(\C)c2ccc(Cl)cc2)c2ccc(OCCN3CCCCC3)cc2)cc1
inactive: T-47D breast 29.8% | BT-549 breast 73.5% | SW-620 colon 66.7% | HCT-116 colon 32.4% | KM12 colon 24%
active: MDA-MB-435 melanoma -5.9% | MCF7 breast 3.38% | HCC-2998 colon -4.12%

C=C(CBr)[C@@H]1CC[C@]2(C(=O)O)CC[C@]3(C)[C@H](CC[C@@H]4[C@@]5(C)CCC(=O)C(C)(C)[C@@H]5CC[C@]43C)[C@@H]12
inactive: T-47D breast 67.9% | BT-549 breast 84% | MDA-MB-435 melanoma 95.6% | SW-620 colon 85.5% | MCF7 breast 78.2% | HCT-116 colon 72.6% | HCC-2998 colon 95.7% | KM12 colon 68.6%

CCCCCCC12CCC(=O)N1CCc1cncn12 (centres undefined)
inactive: T-47D breast 91.9% | BT-549 breast 114% | MDA-MB-435 melanoma 105% | SW-620 colon 102% | MCF7 breast 94.8% | HCT-116 colon 106% | HCC-2998 colon 108% | KM12 colon 113%

C=CCn1c(SCC(=O)Nc2ccc(C(=O)/C=C/c3ccc(Cl)cc3)cc2)nnc1-c1ccc(Br)cc1
inactive: T-47D breast 88.9% | BT-549 breast 87.4% | MDA-MB-435 melanoma 26.9% | SW-620 colon 82.5% | MCF7 breast 13.4% | HCC-2998 colon 93.8% | KM12 colon 69.9%
active: HCT-116 colon -80.4%

COC(=O)[C@@H](CCCCNC(=O)[C@]12CCC(C)(C)C[C@@H]1C1=CC[C@@H]3[C@@]4(C)C/C(=C/c5ccco5)C(=O)C(C)(C)[C@@H]4CC[C@@]3(C)[C@]1(C)CC2)NC(=O)[C@]12CCC(C)(C)C[C@@H]1C1=CC[C@@H]3[C@@]4(C)C/C(=C/c5ccco5)C(=O)C(C)(C)[C@@H]4CC[C@@]3(C)[C@]1(C)CC2
inactive: T-47D breast 94.7% | BT-549 breast 106% | MDA-MB-435 melanoma 93.9% | SW-620 colon 112% | MCF7 breast 104% | HCT-116 colon 100% | HCC-2998 colon 103% | KM12 colon 103%

O=C(Nc1nc2ccc(C(=O)N3CCN(/C=C/c4ccccc4)CC3)cc2s1)c1ccc(NCCc2ccccc2)c([N+](=O)[O-])c1
active: SW-620 colon 4.25%
inactive: T-47D breast 43.2% | BT-549 breast 71.9% | MDA-MB-435 melanoma 55.8% | MCF7 breast 16% | HCT-116 colon 11.2% | HCC-2998 colon 76.9% | KM12 colon 53.5%

CC(=O)/C(=C\c1c(-c2ccccc2)[nH]c2ccccc12)S(C)(=O)=O
active: T-47D breast 1.27% | BT-549 breast 4.06% | MDA-MB-435 melanoma -42.7% | MCF7 breast 6.97% | KM12 colon 4.04%
inactive: SW-620 colon 13.7% | HCT-116 colon 21.2% | HCC-2998 colon 36.8%

NC(Cc1ccc(O)c([N+](=O)[O-])c1)C(=O)O (centres undefined)
inactive: T-47D breast 103% | BT-549 breast 96.9% | MDA-MB-435 melanoma 112% | SW-620 colon 104% | MCF7 breast 98% | HCT-116 colon 98.5% | HCC-2998 colon 99.6% | KM12 colon 103%

COc1ccc(/C=N\Nc2nc(SCCC(C)C)nc(-c3ccc(OC)cc3)c2C#N)cc1
inactive: T-47D breast 23.1% | BT-549 breast 93.1% | MDA-MB-435 melanoma 71.2% | SW-620 colon 49.6% | MCF7 breast 63.5% | HCT-116 colon 21.1% | HCC-2998 colon 82.1% | KM12 colon 83%

CNC(=O)c1[nH]cc(-c2ccc(OC)cc2)c1-c1cc(OC)c2c(c1OC)OCO2
inactive: T-47D breast 92.3% | BT-549 breast 97.4% | MDA-MB-435 melanoma 99.6% | SW-620 colon 103% | MCF7 breast 97.5% | HCT-116 colon 95.6% | HCC-2998 colon 101% | KM12 colon 104%

CC1=C([Se]CC(OC(=O)CC[Se]c2ccccc2)C(=O)NC(C)(C)C)C(=O)c2ccccc2C1=O (centres undefined)
active: T-47D breast -54.5% | BT-549 breast -89% | MDA-MB-435 melanoma -61.7% | SW-620 colon -76.9% | MCF7 breast -54.7% | HCT-116 colon -61.9% | HCC-2998 colon -87.2% | KM12 colon -92.3%

C=CCOC(=O)Nc1cccn([C@H](Cc2ccccc2)C(=O)NCCC(C)C)c1=O
inactive: T-47D breast 93.8% | BT-549 breast 132% | MDA-MB-435 melanoma 108% | SW-620 colon 109% | MCF7 breast 92.8% | HCT-116 colon 109% | HCC-2998 colon 105% | KM12 colon 110%

O=C(/C=C/c1cccc(Cl)c1)c1ccc(Nc2nc(Nc3ccc(F)cc3)nc(Nc3ccc(Cl)cc3)n2)cc1
inactive: T-47D breast 113% | BT-549 breast 172% | MDA-MB-435 melanoma 117% | SW-620 colon 104% | MCF7 breast 230% | HCT-116 colon 82.3% | HCC-2998 colon 98.2% | KM12 colon 112%

Cc1ccc(/C=C2\COc3ccc(O)cc3C2=O)cc1
inactive: T-47D breast 88.9% | BT-549 breast 79.1% | MDA-MB-435 melanoma 75.8% | SW-620 colon 47.9% | MCF7 breast 12.8% | HCT-116 colon 59.5% | HCC-2998 colon 112% | KM12 colon 46.6%

CC1CN(S(=O)(=O)c2oc(-c3ccc(Cl)cc3)nc2C#N)CC(C)O1 (centres undefined)
inactive: T-47D breast 27% | BT-549 breast 89% | MDA-MB-435 melanoma 86.4% | MCF7 breast 55.2% | HCC-2998 colon 105% | KM12 colon 100%
active: SW-620 colon -66.1% | HCT-116 colon -53.4%

Cc1cc(C(=O)Nc2ncc(Cc3cccc(C(F)(F)F)c3)s2)c2ccccc2n1
inactive: T-47D breast 12.1% | BT-549 breast 34.7% | SW-620 colon 17.3% | MCF7 breast 10.2% | HCT-116 colon 18% | HCC-2998 colon 25.6% | KM12 colon 15.5%
active: MDA-MB-435 melanoma -27.3%

O=C1NC(=C(Cl)Cl)/C(=N\S(=O)(=O)NCc2ccccc2)N1
inactive: T-47D breast 52% | BT-549 breast 97.8% | MDA-MB-435 melanoma 95.8% | SW-620 colon 111% | MCF7 breast 74.4% | HCT-116 colon 94.2% | HCC-2998 colon 127% | KM12 colon 62.9%

O=C(CN1C(=O)S/C(=C\c2ccccc2)C1=O)Nc1ncc(Cc2ccccc2Cl)s1
inactive: T-47D breast 88.1% | BT-549 breast 113% | MDA-MB-435 melanoma 93.6% | SW-620 colon 105% | MCF7 breast 92.7% | HCT-116 colon 94.5% | HCC-2998 colon 105% | KM12 colon 102%

COC12C=C/C(=C(/C(=O)OCc3ccncn3)C(=O)CCCCCCCCC3(OC)C=C/C(=C(/C(=O)OCc4ccncn4)C(=O)CCCCCCCC1)O3)O2
active: BT-549 breast -27.1% | MDA-MB-435 melanoma -34.4% | MCF7 breast 5.92% | HCT-116 colon -50.9% | HCC-2998 colon -85.1% | KM12 colon -75.9%
inactive: T-47D breast 25.3% | SW-620 colon 12.9%

COC(=O)c1c(C)nc(C)c2c1C(=O)C(Br)=C(NCc1ccccc1)C2=O
inactive: T-47D breast 13.7% | BT-549 breast 50.9% | SW-620 colon 16.7% | HCC-2998 colon 21.8% | KM12 colon 37.1%
active: MDA-MB-435 melanoma -76.5% | MCF7 breast -30.2% | HCT-116 colon 1.86%
